# Biological target: Chromo domain-containing protein 1 (Saccharomyces cerevisiae (strain ATCC 204508 / S288c) (Baker's yeast)) (UniProt P32657)
# Experiment: ScCHD-1 Enzyme Inhibition Assay
# Format: functional
# Parameters: scale not given: in the data most compounds retested in dose-response had high values
# Conditions: 30 µM
# Chain of Chromo domain-containing protein 1 (Saccharomyces cerevisiae (strain ATCC 204508 / S288c) (Baker's yeast)) (P32657 whole entry, the tested form may be a part): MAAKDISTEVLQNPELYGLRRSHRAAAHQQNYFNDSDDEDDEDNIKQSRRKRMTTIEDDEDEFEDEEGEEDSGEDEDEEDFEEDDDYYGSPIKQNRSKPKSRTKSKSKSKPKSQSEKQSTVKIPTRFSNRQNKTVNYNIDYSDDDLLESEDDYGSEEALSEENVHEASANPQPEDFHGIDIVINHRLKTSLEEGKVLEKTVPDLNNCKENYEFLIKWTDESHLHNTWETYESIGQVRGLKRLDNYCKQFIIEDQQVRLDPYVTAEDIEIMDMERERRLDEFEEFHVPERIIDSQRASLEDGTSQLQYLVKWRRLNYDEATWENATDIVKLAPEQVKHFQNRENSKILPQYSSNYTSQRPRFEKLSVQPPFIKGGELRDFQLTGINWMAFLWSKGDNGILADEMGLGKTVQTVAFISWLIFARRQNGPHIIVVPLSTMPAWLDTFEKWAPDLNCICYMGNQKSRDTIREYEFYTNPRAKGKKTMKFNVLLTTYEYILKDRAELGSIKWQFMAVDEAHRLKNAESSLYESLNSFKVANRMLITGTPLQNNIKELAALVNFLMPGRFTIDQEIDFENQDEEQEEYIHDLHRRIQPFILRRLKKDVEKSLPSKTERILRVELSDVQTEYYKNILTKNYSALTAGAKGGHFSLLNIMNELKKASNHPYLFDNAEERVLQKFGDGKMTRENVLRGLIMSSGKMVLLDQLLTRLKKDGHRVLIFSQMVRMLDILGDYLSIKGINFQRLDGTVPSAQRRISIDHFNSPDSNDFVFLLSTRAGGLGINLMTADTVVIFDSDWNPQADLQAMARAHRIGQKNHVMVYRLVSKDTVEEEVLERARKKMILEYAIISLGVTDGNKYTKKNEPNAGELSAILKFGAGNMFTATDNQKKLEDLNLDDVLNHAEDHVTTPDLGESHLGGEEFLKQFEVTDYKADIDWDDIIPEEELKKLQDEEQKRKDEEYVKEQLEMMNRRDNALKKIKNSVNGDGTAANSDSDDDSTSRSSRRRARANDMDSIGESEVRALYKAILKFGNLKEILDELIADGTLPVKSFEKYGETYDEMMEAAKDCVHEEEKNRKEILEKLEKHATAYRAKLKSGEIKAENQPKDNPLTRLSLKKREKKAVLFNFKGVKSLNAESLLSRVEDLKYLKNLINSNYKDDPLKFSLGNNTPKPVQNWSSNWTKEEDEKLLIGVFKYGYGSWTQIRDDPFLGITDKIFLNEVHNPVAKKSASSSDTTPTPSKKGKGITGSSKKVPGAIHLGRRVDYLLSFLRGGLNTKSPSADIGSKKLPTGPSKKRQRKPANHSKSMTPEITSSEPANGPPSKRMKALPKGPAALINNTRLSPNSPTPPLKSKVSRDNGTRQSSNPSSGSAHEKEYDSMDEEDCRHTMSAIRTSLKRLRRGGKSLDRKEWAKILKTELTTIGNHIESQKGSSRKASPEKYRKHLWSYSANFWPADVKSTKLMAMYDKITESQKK
row,SMILES,Percent Effect [%]
1,COCC1CC2(CCN(C(=O)c3cccn3C)CC2)CN1C(C)C (centres undefined),-4.39
2,CCN(Cc1cccc(Cl)c1)Cn1nc(C)c2c(C)onc2c1=O,-6.67
3,CC(C)c1nc(CC(=O)Nc2nc(CN3CCCCCC3)cs2)cs1,-15.2
4,COc1cccc(CN(C)S(=O)(=O)N2CCOCC2)c1,-6.9
5,Cc1nn(C)c(N(C)C)c1CNCc1cccc(OCCN(C)C)c1,-6.3
6,Cc1ccc(CNC(=O)CCSCc2csc(C)n2)cn1,-3.92
7,CCO[C@@H]1CC[C@H]2[C@H]1OCCN2C(=O)C1CCOCC1,-4.28
8,CCC1CCCCN1C(=O)c1ccc2[nH]nnc2c1 (centres undefined),-1.41
9,FC(F)(F)C1CCCn2c(CNCc3ccsc3)nnc21 (centres undefined),-3.87
10,CCC1(CC)Cc2ccccc2-c2nc(NCCO)[nH]c(=O)c21,-13.3
11,Cc1nc(C)n(CC2CCCCN2CCC(=O)Nc2cc(C)on2)n1 (centres undefined),-9.87
12,Cc1nc(C)n(CC2CN(CC(=O)Nc3nccs3)CCO2)n1 (centres undefined),-1.52
13,CC(NC(=O)NCCOc1ccc(F)c(F)c1)c1nncn1C (centres undefined),-12.3
14,COCCNc1nc(C2CCCC2)nc2c1CCNCC2,-2.52
15,Cc1ccc(CNS(=O)(=O)CC2=NC(=O)n3cccc3C2=O)cc1,2.54
16,CCS(=O)(=O)N(C)C(=O)c1cc(C)n(-c2cccc(OC)c2)c1C,-8.76
17,Cn1ncc2c(=O)[nH]c(CN(Cc3ccco3)C3CCCC3)nc21,-9.65
18,O=C(CS(=O)(=O)CC1CCCCC1)NC1CCCCNC1=O (centres undefined),83.8
19,CC(N(C)Cc1nc2c(cnn2C)c(=O)[nH]1)C(C)(C)C (centres undefined),-4.7
20,CC(C)c1nc(C2CCCN2C(=O)c2nccnc2N)no1 (centres undefined),-5.79

row,SMILES,Percent Effect [%]
1,O=C1CC(N(C(=O)c2ccc3c(c2)CCC3)C2CC2)C(=O)N1 (centres undefined),-6.63
2,CCn1cnnc1CNC(=O)N1CCC(Cc2cccnc2)CC1,8.62
3,CC(NC(=O)NCc1cccc(N2CCCC2=O)c1)c1ccccc1 (centres undefined),-21.1
4,O=C1N(c2ccc(F)cc2)Cc2nc(=O)n(Cc3cccc(Cl)c3)n21,-4.31
5,Cc1noc2nc(C3CCN(Cc4cccnc4)CC3)cc(C(F)F)c12,1.36
6,CCOc1cccc(C(=O)NCCC(=O)Nc2ccncc2)c1,-3.67
7,O=S(=O)(Cc1ccccc1F)NCCN1CCOCC1,-1.76
8,O=C(NCCc1ccccc1)C1CCC(Cn2cnnn2)CC1 (centres undefined),2.05
9,CC(C)c1nnc2n1CCN(Cc1csc(CC(=O)N(C)C)n1)C2,-15
10,Cc1cc(C)n(CC2CCCN2C(=O)CCc2cscn2)n1 (centres undefined),1.57
11,CC(=O)N1CCC(C(=O)N(C)[C@@H]2CCC[C@@H](N3CCCC3)[C@@H]2O)CC1,-22.6
12,N#Cc1ccc(OCCCN2CCc3cncnc3C2)cc1,-4.55
13,Cc1cnn(CCNCC(=O)NCCOc2ccccc2)c1,-8.28
14,CC(CCN1CCn2nc(CNC(=O)N(C)C)cc2C1)c1ccccc1 (centres undefined),-3.46
15,COc1ccc(CN(C)Cc2nc3c(cnn3C)c(=O)[nH]2)cc1OC,-3.45
16,CCOC(=O)C1CCCN(c2ccc(-c3nc(C)no3)cn2)C1 (centres undefined),-6.07
17,CC1Cc2ccccc2N1Cc1occc1C(=O)OCC(N)=O (centres undefined),-3.53
18,CC(C)Oc1ccccc1CNC(=O)N1CCC(n2cncn2)CC1,-29.4
19,COCC(O)CN(C)C(=O)NC1CCN(Cc2ccccn2)CC1 (centres undefined),-8.51
